Screen size: about 5,500 compounds; about 2,000 (36%) were called active. About 18% were inconclusive and are not listed. Rule as the data show it: active = normalized growth mostly below about 0.91 (no sharp cut-off); inconclusive = no clear call, values can overlap the other calls; inactive = mostly above about 0.92. The list shows a part of the results.
Assay: chemical genetic growth profiling, strain panel (AID 1159580);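 also: tested at 20 µM; growth read once vehicle control cultures reached saturation at 30 °C; 1 = growth at the plate median or of vehicle wells; lower values mean less growth of the strain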
Conditions: growth OD

Measured: normalized growth

O=C(O)CSCCOc1ccccc1
inactive: S. cerevisiae deletion strains, locus YAL013W, strain DEP1, active compounds read low 1.01 | S. cerevisiae deletion strains, locus YBR229C, strain ROT2, active compounds read low 1.01 | S. cerevisiae deletion strains, locus YCL061C, strain MRC1, active compounds read low 1 | S. cerevisiae deletion strains, locus YDL101C, strain DUN1, active compounds read low 0.997 | S. cerevisiae deletion strains, locus YDL134C, strain PPH21, active compounds read low 1.03 | S. cerevisiae deletion strains, locus YDR150W, strain NUM1, active compounds read low 0.932 | S. cerevisiae deletion strains, locus YEL061C, strain CIN8, active compounds read low 1.01 | S. cerevisiae deletion strains, locus YGR078C, strain PAC10, active compounds read low 1 | S. cerevisiae deletion strains, locus YHR030C, strain SLT2, active compounds read low 1.07 | S. cerevisiae deletion strains, locus YHR087W, strain rtc3, active compounds read low 0.998 | S. cerevisiae deletion strains, locus YJR043C, strain POL32, active compounds read low 1.01 | S. cerevisiae deletion strains, locus YJR075W, strain HOC1, active compounds read low 1.02 | S. cerevisiae deletion strains, locus YKL190W, strain CNB1, active compounds read low 1.01 | S. cerevisiae deletion strains, locus YLR039C, strain RIC1, active compounds read low 1.04 | S. cerevisiae deletion strains, locus YLR058C, strain SHM2 (second series), active compounds read low 1.01 | S. cerevisiae deletion strains, locus YLR085C, strain ARP6, active compounds read low 0.997 | S. cerevisiae deletion strains, locus YLR262C, strain YPT6, active compounds read low 1.05 | S. cerevisiae deletion strains, locus YML094W, strain GIM5, active compounds read low 1.01 | S. cerevisiae deletion strains, locus YMR219W, strain ESC1, active compounds read low 1 | S. cerevisiae deletion strains, locus YMR263W, strain SAP30, active compounds read low 1.01 | S. cerevisiae deletion strains, locus YMR307W, strain GAS1, active compounds read low 1.05 | S. cerevisiae deletion strains, locus YNL153C, strain GIM3, active compounds read low 1 | S. cerevisiae deletion strains, locus YNL298W, strain CLA4 (second series), active compounds read low 1.02 | S. cerevisiae deletion strains, locus YNL322C, strain KRE1, active compounds read low 0.997 | S. cerevisiae deletion strains, locus YNR030W, strain Alg12, active compounds read low 1.02 | S. cerevisiae deletion strains, locus YPL055C, strain LGE1, active compounds read low 1.09 | S. cerevisiae deletion strains, locus YPL241C, strain CIN2, active compounds read low 0.994 | S. cerevisiae deletion strains, locus YPR135W, strain CTF4, active compounds read low 1.17 | S. cerevisiae strains, strain wild type, active compounds read low 1.02
